Measurements taken from the supplement of paper PMC10681739.

target: T1, ETS1 (UniProt P14921); assay: TF binding intensity (PBM fluorescence), negative control probe (arbitrary fluorescence units); higher = stronger binding
T1 sequence: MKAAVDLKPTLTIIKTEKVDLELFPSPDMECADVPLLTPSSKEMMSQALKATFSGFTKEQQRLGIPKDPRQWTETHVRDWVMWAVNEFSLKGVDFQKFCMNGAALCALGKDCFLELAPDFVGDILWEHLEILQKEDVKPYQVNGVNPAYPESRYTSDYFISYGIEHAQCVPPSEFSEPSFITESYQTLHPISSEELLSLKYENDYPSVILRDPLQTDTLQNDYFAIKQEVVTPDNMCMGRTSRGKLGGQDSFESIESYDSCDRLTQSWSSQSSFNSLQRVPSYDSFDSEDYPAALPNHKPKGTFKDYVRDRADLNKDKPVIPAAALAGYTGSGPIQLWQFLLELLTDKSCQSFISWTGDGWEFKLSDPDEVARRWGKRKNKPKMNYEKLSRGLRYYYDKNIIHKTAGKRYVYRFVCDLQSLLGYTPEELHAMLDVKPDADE
Description: (§1)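 gcPBM negative-control 36-bp genomic probes lacking TF binding sites. Each was incubated with recombinant human ETS1 or RUNX1 alone and detected by antibody fluorescence. Values are medians over replicate spots (4 spots for the ETS1-RUNX1 arrays, 3 for the ETS1-ETS1 array). The probes sit in constant array flanks that are not printed.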

Compared with “CCTATTAAATTCAGATTTGCAGTTTGTTTTTTATCA (protein concentration 10 nM)”, “TTTTTAAATTCGGTTTTGTGTTTTATCTTCAATTTC (protein concentration 10 nM)” is lower in TF binding intensity: 117 for the first, 105 for the second.

Going from “CCGGCTGTCTCCTGCACCCAGGTAAGCAGCGGCGCT (protein concentration 10 nM)” to “AACTTGTCCCTGGAATGTGGTTGAAACAGACTTAGG (protein concentration 1 nM)”, the TF binding intensity rises from 108 to 448.

Compared with “TGACTCTCCCCTCCATTCCCACCCCATACCCCCTTC (protein concentration 10 nM)”, “AAGGTTCTGATTCCGAGTCCCCTGAGGTGGCAGTGG (protein concentration 10 nM)” is lower in TF binding intensity: 198 for the first, 111 for the second.

target: RUNX1 (UniProt Q01196); assay: as above
Description: as §1

RUNX1, sequence (Q01196 whole entry): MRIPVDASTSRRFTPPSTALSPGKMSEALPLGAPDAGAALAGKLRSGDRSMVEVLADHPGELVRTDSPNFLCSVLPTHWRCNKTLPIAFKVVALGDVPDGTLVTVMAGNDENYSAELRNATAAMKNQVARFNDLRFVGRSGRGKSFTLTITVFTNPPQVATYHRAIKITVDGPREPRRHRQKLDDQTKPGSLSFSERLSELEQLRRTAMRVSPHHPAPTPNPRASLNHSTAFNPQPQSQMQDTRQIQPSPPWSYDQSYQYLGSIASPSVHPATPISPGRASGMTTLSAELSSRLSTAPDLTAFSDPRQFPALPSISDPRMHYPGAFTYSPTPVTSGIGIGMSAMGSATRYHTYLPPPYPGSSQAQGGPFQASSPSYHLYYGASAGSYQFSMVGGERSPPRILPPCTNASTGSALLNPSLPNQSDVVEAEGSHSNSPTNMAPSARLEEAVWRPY

Going from “ACCCCATTTCAGTCATTTCCTGCTGCAACTAAGTCA (protein concentration 2 nM)” to “ATTCCATTCCAATCCTTTCCGCTCGGCTAAATTCCT (protein concentration 2 nM)”, the TF binding intensity rises from 1070 to 1450.

First: GTCCCGCCTTCTCCGCTTCCGCCACCTCCTACTTAG (protein concentration 2 nM)
Second: GGGAGAGATGGGGCGCGGAAGGAACGAGGCGGGACG (protein concentration 2 nM)
The TF binding intensity of the first is lower: 1160 for the first, 1350 for the second.

Compared with “CTGCTCGGCCAGGTCCGGAAAGAGAGAACGGGCTGG (protein concentration 2 nM)”, “CGAGCTTAGAAGGCGCTTCCGATGGGCGGAGTTTAG (protein concentration 2 nM)” is lower in TF binding intensity: 859 for the first, 742 for the second.

Compared with “CCTTTTTCGCCTCCTTTTCCTGCCCCAAGACTAGAG (protein concentration 2 nM)”, “GCTCCATCACCTCCTCTTCCGGTCCCTCCTCTAGGG (protein concentration 2 nM)” is lower in TF binding intensity: 1290 for the first, 1160 for the second.
